In PubChem BioAssay (NCI):
About 83,000 compounds went through this panel and 20% of them were active in at least one assay; those are over-represented in the sample as a whole.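 Single-dose data. Exposure time 48 hours. Values below 10 considered active.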 Active and inactive are the calls of the source.

How the values were obtained:
Assay in all cases: NCI-60 one-dose screen, 48 h (100 = growth as untreated, 0 = no growth, -100 = all killed)
NCI-H23 lung = settings: 10 µM unless noted
NCI-H226 lung = settings: 10 µM unless noted
NCI-H322M lung = settings: 10 µM unless noted
HOP-62 NSCLC = settings: 10 µM unless noted
NCI-H460 lung = settings: 10 µM unless noted
HOP-92 NSCLC = settings: 10 µM unless noted
NCI-H522 lung = settings: 10 µM unless noted
A549/ATCC NSCLC = settings: 10 µM unless noted
786-0 renal = settings: 10 µM unless noted
COLO 205 colon = settings: 10 µM unless noted
DU-145 prostate = settings: 10 µM unless noted
K-562 leukemia = settings: 10 µM unless noted
MALME-3M melanoma = settings: 10 µM unless noted
MDA-MB-231 breast = settings: 10 µM unless noted
SF-268 CNS = settings: 10 µM unless noted
SF-295 CNS = settings: 10 µM unless noted
SF-539 CNS = settings: 10 µM unless noted
UACC-257 melanoma = settings: 10 µM
M14 melanoma = settings: 10 µM unless noted
RXF 393 renal = settings: 10 µM unless noted

Measured: growth

Nc1c(C(=O)Nc2cccc(C(F)(F)F)c2)sc2nc3c(cc12)C(O)CCC3 (stereo unspecified)
inactive: NCI-H23 lung 39.5% | NCI-H226 lung 56.3% | NCI-H322M lung 27.2% | HOP-62 NSCLC 40.7% | NCI-H460 lung 14.5% | HOP-92 NSCLC 67.2% | NCI-H522 lung 19.3% | A549/ATCC NSCLC 24.7% | 786-0 renal 47.4% | K-562 leukemia 14.4% | MALME-3M melanoma 51.2% | MDA-MB-231 breast 61.9% | SF-268 CNS 45.6% | SF-295 CNS 27.2% | SF-539 CNS 21.6% | UACC-257 melanoma 44.2% | M14 melanoma 30.9%
active: COLO 205 colon 9.16% | DU-145 prostate 9.15%

CC(=O)Nc1nc(C(=O)N2N=C(C)/C(=C/c3ccc(Cl)cc3)C2=O)cs1
inactive: NCI-H23 lung 102% | NCI-H226 lung 106% | NCI-H322M lung 99% | HOP-62 NSCLC 97% | NCI-H460 lung 105% | HOP-92 NSCLC 95.7% | NCI-H522 lung 44.7% | A549/ATCC NSCLC 103% | 786-0 renal 100% | COLO 205 colon 104% | DU-145 prostate 103% | K-562 leukemia 106% | MALME-3M melanoma 93.1% | MDA-MB-231 breast 110% | SF-268 CNS 96.2% | SF-295 CNS 98.2% | SF-539 CNS 107% | UACC-257 melanoma 94% | M14 melanoma 96.7%

CCC(=O)Nc1ccccc1C#C/C=C\C#Cc1ccccc1SC
inactive: NCI-H23 lung 79.9% | NCI-H226 lung 76.4% | NCI-H322M lung 101% | HOP-62 NSCLC 66.5% | NCI-H460 lung 28.6% | HOP-92 NSCLC 48.1% | NCI-H522 lung 84.4% | A549/ATCC NSCLC 62.4% | 786-0 renal 87.7% | COLO 205 colon 66.2% | DU-145 prostate 77.3% | K-562 leukemia 56% | MALME-3M melanoma 76.8% | MDA-MB-231 breast 47.9% | SF-268 CNS 63.9% | SF-295 CNS 59.8% | SF-539 CNS 60.1% | M14 melanoma 59.9%

CCN1C(=O)N(CC)C2Nn3c(s/c(=C4\C(=O)N(C5CCCC5)c5ccccc54)c3=O)=NC21 (stereo unspecified)
inactive: NCI-H23 lung 53.9% | NCI-H226 lung 91.8% | NCI-H322M lung 94.8% | HOP-62 NSCLC 50% | NCI-H460 lung 43.9% | HOP-92 NSCLC 67.4% | NCI-H522 lung 28% | A549/ATCC NSCLC 54.4% | 786-0 renal 63.6% | COLO 205 colon 26.2% | DU-145 prostate 43.6% | K-562 leukemia 22% | MALME-3M melanoma 70.9% | MDA-MB-231 breast 58.1% | SF-268 CNS 59.5% | SF-295 CNS 60.6% | SF-539 CNS 37% | M14 melanoma 91.9%

FC(F)(F)c1cccc(-n2nnc3cnc(Nc4ccc(N5CCCCC5)cc4)nc32)c1
inactive: NCI-H23 lung 66.5% | NCI-H226 lung 92.4% | NCI-H322M lung 90.7% | HOP-62 NSCLC 98.1% | NCI-H460 lung 12.6% | HOP-92 NSCLC 110% | A549/ATCC NSCLC 20.9% | 786-0 renal 25.3% | COLO 205 colon 77.2% | DU-145 prostate 57.6% | K-562 leukemia 67.3% | MALME-3M melanoma 41.6% | MDA-MB-231 breast 58.7% | SF-268 CNS 55.5% | SF-295 CNS 93.6% | SF-539 CNS 90.7% | UACC-257 melanoma 63.4% | M14 melanoma 33.8%
active: NCI-H522 lung 2.95%

COc1ccc(C2CC(c3cccs3)=NN2c2ccc(S(=O)(=O)NC(=O)NCc3cccc(OC)c3)cc2)cc1 (stereo unspecified)
active: A549/ATCC NSCLC 5.45% | COLO 205 colon -63.5%
inactive: NCI-H23 lung 97.6% | NCI-H226 lung 110% | NCI-H322M lung 102% | HOP-62 NSCLC 81% | NCI-H460 lung 109% | HOP-92 NSCLC 87.1% | NCI-H522 lung 87.3% | 786-0 renal 101% | DU-145 prostate 106% | K-562 leukemia 111% | MALME-3M melanoma 31.2% | MDA-MB-231 breast 113% | SF-268 CNS 97.9% | SF-295 CNS 105% | SF-539 CNS 104% | UACC-257 melanoma 30% | M14 melanoma 52.1%

COc1cc(OC)cc(-c2n[nH]nc2-c2ccc3c(c2)OCO3)c1
inactive: NCI-H23 lung 30.1% | NCI-H226 lung 92.1% | NCI-H322M lung 55.5% | HOP-62 NSCLC 30.3% | NCI-H460 lung 12% | HOP-92 NSCLC 57% | A549/ATCC NSCLC 28.9% | 786-0 renal 40% | DU-145 prostate 25.1% | K-562 leukemia 16.7% | MALME-3M melanoma 67.7% | MDA-MB-231 breast 18.9% | SF-268 CNS 52% | UACC-257 melanoma 71.4% | M14 melanoma 14.5%
active: NCI-H522 lung -41.5% | COLO 205 colon -61.2% | SF-295 CNS 1.21% | SF-539 CNS -31%

CCCCNc1nnc(-c2cc(-c3cc4ccccc4o3)nn2-c2ccccc2)o1
inactive: NCI-H23 lung 96.7% | NCI-H226 lung 86.2% | NCI-H322M lung 87.4% | HOP-62 NSCLC 110% | NCI-H460 lung 98.7% | HOP-92 NSCLC 46.4% | NCI-H522 lung 80% | A549/ATCC NSCLC 82% | 786-0 renal 93% | COLO 205 colon 105% | DU-145 prostate 102% | K-562 leukemia 83% | MALME-3M melanoma 93.1% | MDA-MB-231 breast 91.4% | SF-268 CNS 93.9% | SF-295 CNS 98.7% | SF-539 CNS 97.4% | M14 melanoma 108%

O=c1oc2c([nH]c3ccc4ccccc4c32)c2ccccc12
inactive: NCI-H23 lung 93.6% | NCI-H226 lung 104% | NCI-H322M lung 101% | HOP-62 NSCLC 103% | NCI-H460 lung 112% | HOP-92 NSCLC 90.2% | NCI-H522 lung 102% | A549/ATCC NSCLC 134% | 786-0 renal 102% | COLO 205 colon 108% | DU-145 prostate 106% | K-562 leukemia 124% | MALME-3M melanoma 115% | MDA-MB-231 breast 112% | SF-268 CNS 115% | SF-295 CNS 99.6% | SF-539 CNS 102% | M14 melanoma 109%

NC(=O)c1c(NC(=O)c2ccc3c(c2)OCO3)sc2c1CCC(=O)C2
active: NCI-H23 lung -12.6% | NCI-H226 lung -5.74% | NCI-H460 lung 3.04% | HOP-92 NSCLC -21% | NCI-H522 lung -58.9% | A549/ATCC NSCLC -9.76% | COLO 205 colon -42.2% | K-562 leukemia 1.31% | MALME-3M melanoma -44% | MDA-MB-231 breast -20.5% | SF-295 CNS -4.12% | SF-539 CNS -55.5%
inactive: NCI-H322M lung 14.8% | HOP-62 NSCLC 14.9% | 786-0 renal 12.2% | DU-145 prostate 40% | SF-268 CNS 21.5% | M14 melanoma 16.7%

COc1cccc2cc(-c3cc4ccccc4[nH]3)c(=NC(=O)c3ccc(Cl)cc3)oc12
inactive: NCI-H23 lung 40.2% | NCI-H226 lung 83.2% | NCI-H322M lung 93.3% | HOP-62 NSCLC 57.7% | NCI-H460 lung 85.3% | A549/ATCC NSCLC 65.5% | 786-0 renal 69.5% | COLO 205 colon 100% | DU-145 prostate 85.5% | K-562 leukemia 39.7% | MALME-3M melanoma 58.5% | MDA-MB-231 breast 54.3% | SF-268 CNS 53.5% | SF-295 CNS 67.3% | SF-539 CNS 58.2%
active: HOP-92 NSCLC -0.489% | NCI-H522 lung 9.69% | M14 melanoma -28.9%

CCCCCCc1nc2c(c(C)nn2-c2ccccc2)c2c1CCCCC2
inactive: NCI-H23 lung 100% | NCI-H226 lung 89.2% | NCI-H322M lung 110% | HOP-62 NSCLC 91.3% | NCI-H460 lung 110% | HOP-92 NSCLC 91.5% | NCI-H522 lung 93.2% | A549/ATCC NSCLC 103% | 786-0 renal 108% | COLO 205 colon 107% | DU-145 prostate 108% | K-562 leukemia 111% | MALME-3M melanoma 105% | RXF 393 renal 115% | SF-268 CNS 105% | SF-295 CNS 103% | SF-539 CNS 105% | UACC-257 melanoma 93.3% | M14 melanoma 118%

C#CCN1C(=O)/C(=c2\sc3n(c2=O)C2C(NN=3)N(CC)C(=O)N2CC)c2ccccc21 (stereo unspecified)
active: HOP-62 NSCLC -4.91% | NCI-H460 lung 5.2% | COLO 205 colon -12.2% | K-562 leukemia 7.6% | SF-295 CNS -13% | SF-539 CNS -39.7%
inactive: NCI-H23 lung 18.5% | NCI-H226 lung 98% | NCI-H322M lung 44.3% | HOP-92 NSCLC 58.1% | NCI-H522 lung 25% | A549/ATCC NSCLC 23.3% | 786-0 renal 12% | DU-145 prostate 14.8% | MALME-3M melanoma 43.6% | MDA-MB-231 breast 21% | SF-268 CNS 50% | M14 melanoma 26.1%

CC(C)(C)c1cn2cccc(C(=O)N3CCN(CC(=O)Nc4ccc(Cl)cc4C(=O)c4ccccc4Cl)CC3)c2n1
inactive: NCI-H23 lung 60.6% | NCI-H226 lung 71.6% | NCI-H322M lung 94.6% | HOP-62 NSCLC 84.7% | NCI-H460 lung 49.8% | NCI-H522 lung 54.9% | A549/ATCC NSCLC 27.6% | 786-0 renal 55.3% | COLO 205 colon 54.2% | DU-145 prostate 73.3% | K-562 leukemia 33.5% | MALME-3M melanoma 86.4% | MDA-MB-231 breast 73.5% | SF-268 CNS 85.8% | SF-539 CNS 51.4% | M14 melanoma 48.5%
active: HOP-92 NSCLC -30% | SF-295 CNS -5.34%

COc1ccc(/C=c2\sc3n(c2=O)C2C(NN=3)N(C)C(=O)N2C)cc1 (stereo unspecified)
inactive: NCI-H23 lung 36.3% | NCI-H226 lung 94.1% | NCI-H322M lung 46.6% | HOP-62 NSCLC 21% | HOP-92 NSCLC 54.7% | NCI-H522 lung 10.1% | A549/ATCC NSCLC 33% | 786-0 renal 23% | MALME-3M melanoma 25% | MDA-MB-231 breast 42.5% | SF-268 CNS 71.3% | M14 melanoma 15.4%
active: NCI-H460 lung 9.54% | COLO 205 colon -8.52% | DU-145 prostate 9.2% | K-562 leukemia -34.6% | SF-295 CNS -7.19% | SF-539 CNS -16.6%
